Outcome and AC50 data for six molecules are collected here from PubChem BioAssay (EPA / NIEHS).

Broadly, the AC50 is the concentration giving half of the maximal activity seen.

What all share (settings): mRNA level, 48 h; actives raise or lower the signal
Read-out in assay [1]: Forkhead box O3 (FOXO3), FOXO3 (gene 2309)
Briefly: LTEA_HepaRG_FOXO3: Life Technologies and Expression Analysis (LTEA) Assay for Forkhead box O3 (FOXO3) using HepaRG (AID 2283459). The method, boiled down:
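Differentiated human HepaRG cells, 48 h post-plating, exposed in duplicate for 48 h in serum-free induction medium; 8-point half-log series from 100 uM in 0.5% DMSO. FOXO3 mRNA by TaqMan qRT-PCR, normalized to ACTB/GAPDH/POLR2A; bidirectional fit versus DMSO.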

Read-out in assay [2]: ABC Transporter (ABCB1), ABCB1 (gene 5243)
Briefly: LTEA_HepaRG_ABCB1: Life Technologies and Expression Analysis (LTEA) Assay for ABC Transporter (ABCB1) using HepaRG (AID 2283460). The method, boiled down: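 HepaRG cells exposed in duplicate for 48 h in serum-free induction medium to eight half-log concentrations up to 100 uM in 0.5% DMSO. ABCB1 mRNA quantified by qRT-PCR, normalised to ACTB, GAPDH and POLR2A; fitted bidirectionally versus DMSO.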

Read-out in assay [3]: ABC Transporter (ABCC3), ABCC3 (gene 8714)
Briefly: LTEA_HepaRG_ABCC3: Life Technologies and Expression Analysis (LTEA) Assay for ABC Transporter (ABCC3) using HepaRG (AID 2283462). The method, boiled down:
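Transcriptional change of ABCC3 in HepaRG after 48 h treatment, determined by qRT-PCR normalized to endogenous controls. Concentrations spanned eight half-log steps to 100 uM in 0.5% DMSO.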

Read-out in assay [4]: ABC Transporter (ABCB11), ABCB11 (gene 8647)
As to the kind of experiment: LTEA_HepaRG_ABCB11: Life Technologies and Expression Analysis (LTEA) Assay for ABC Transporter (ABCB11) using HepaRG (AID 2283463). An outline of the steps: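 Differentiated human HepaRG cells in serum-free induction medium, dosed in duplicate for 48 h. Eight-point half-log series from 100 uM in 0.5% DMSO; ABCB11 mRNA by qRT-PCR, normalized to ACTB, GAPDH, POLR2A, fitted bidirectionally versus DMSO.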

Read-out in assay [5]: ABC Transporter (ABCC2), ABCC2 (gene 1244)
Briefly: LTEA_HepaRG_ABCC2: Life Technologies and Expression Analysis (LTEA) Assay for ABC Transporter (ABCC2) using HepaRG (AID 2283464). An outline of the steps:
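After plating and 48 h culture, HepaRG medium is replaced with serum-free induction medium and chemicals are added (8 concentrations, max 100 uM, 0.5% DMSO) for 48 h. Total RNA then undergoes qRT-PCR for ABCC2 with housekeeping normalization.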

Read-out in assay [6]: Broad substrate specificity ATP-binding cassette transporter ABCG2 (Homo sapiens) (UniProt Q9UNQ0)
Briefly: LTEA_HepaRG_ABCG2: Life Technologies and Expression Analysis (LTEA) Assay for ABC Transporter (ABCG2) using HepaRG (AID 2283465). An outline of the steps: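 Differentiated HepaRG cells were exposed for 48 h in serum-free induction medium to 8 half-log concentrations, top 100 uM, in 0.5% DMSO. ABCG2 mRNA was measured by qRT-PCR, normalized to ACTB, GAPDH and POLR2A, with bidirectional fitting versus DMSO.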

Read-out in assay [7]: ATP-citrate lyase (ACLY), ACLY (gene 47)
Briefly: LTEA_HepaRG_ACLY: Life Technologies and Expression Analysis (LTEA) Assay for ATP-citrate lyase (ACLY) using HepaRG (AID 2283466). The method, boiled down: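 Differentiated HepaRG cells exposed 48 h in serum-free induction medium to eight half-log concentrations up to 100 uM in 0.5% DMSO, duplicates. Transcript measured by Fluidigm TaqMan qRT-PCR, normalized to ACTB, GAPDH, POLR2A; bidirectional fit versus DMSO.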

Read-out in assay [8]: Alkaline Phosphatase, Placental (ALPP) gene, ALPP (gene 250)
As to the kind of experiment: LTEA_HepaRG_ALPP: Life Technologies and Expression Analysis (LTEA) Assay for Alkaline Phosphatase, Placental (ALPP) gene using HepaRG (AID 2283468). An outline of the steps:
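Using human liver HepaRG cells, chemicals are tested in duplicate over 48 h at half-log concentrations topping at 100 uM; phenobarbital 1 mM serves as induction control. ALPP mRNA change by qRT-PCR, bidirectional fit against vehicle.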

Read-out in assay [9]: Bcl-2 (BAD) gene, BAD (gene 572)
As to the kind of experiment: LTEA_HepaRG_BAD: Life Technologies and Expression Analysis (LTEA) Assay for Bcl-2 (BAD) gene using HepaRG (AID 2283469). The method, boiled down:
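Differentiated HepaRG cells were exposed in duplicate in 0.5% DMSO for 48 h to eight-point half-log concentrations up to 100 uM. BAD mRNA was measured by Fluidigm TaqMan qRT-PCR, normalized to ACTB, GAPDH and POLR2A, and fitted bidirectionally against DMSO.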

Read-out in assay [10]: Bcl-2 (BAX) gene, BAX (gene 581)
Briefly: LTEA_HepaRG_BAX: Life Technologies and Expression Analysis (LTEA) Assay for Bcl-2 (BAX) gene using HepaRG (AID 2283470). The method, boiled down: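 Differentiated human HepaRG cells, plated 48 h then switched to serum-free induction medium, were exposed 48 h to 8 half-log concentrations up to 100 uM in 0.5% DMSO; BAX mRNA measured by qRT-PCR, normalized to ACTB, GAPDH, POLR2A.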

Read-out in assay [11]: adenosine kinase (ADK) gene, ADK (gene 132)
Briefly: LTEA_HepaRG_ADK: Life Technologies and Expression Analysis (LTEA) Assay for adenosine kinase (ADK) gene using HepaRG (AID 2283471). The method, boiled down: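 Read-out is ADK transcript level measured by qRT-PCR and normalised to three housekeeping genes. Cells are human HepaRG, dosed for 48 h at up to 100 uM in 0.5% DMSO. Gain or loss of signal is fitted against DMSO controls.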

Read-out in assay [12]: Alpha-fetoprotein (AFP) gene, AFP (gene 174)
Briefly: LTEA_HepaRG_AFP: Life Technologies and Expression Analysis (LTEA) Assay for Alpha-fetoprotein (AFP) gene using HepaRG (AID 2283472). The method, boiled down: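 Human HepaRG cells plated 48 h, then switched to serum-free induction medium and exposed in duplicate for 48 h to 8-point half-log series from 100 uM in 0.5% DMSO. AFP mRNA by qRT-PCR, normalized to ACTB, GAPDH, POLR2A; bidirectional fit versus DMSO.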

Read-out in assay [13]: BCL2L11 (gene 10018)
Briefly: LTEA_HepaRG_BCL2L11: Life Technologies and Expression Analysis (LTEA) Assay for Bcl-2 (BCL2L11) gene using HepaRG (AID 2283473). An outline of the steps:
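Human hepatic HepaRG cultures are treated 48 h with test chemicals (maximum 100 uM, 0.5% DMSO vehicle). Expression of BCL2L11 is measured by qRT-PCR against ACTB, GAPDH and POLR2A, with activity in either direction scored relative to vehicle.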

Read-out in assay [14]: Apolipoprotein A-V (APOA5) gene, APOA5 (gene 116519)
As to the kind of experiment: LTEA_HepaRG_APOA5: Life Technologies and Expression Analysis (LTEA) Assay for Apolipoprotein A-V (APOA5) gene using HepaRG (AID 2283474). An outline of the steps: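 Concentration-response of APOA5 expression in HepaRG: eight half-log doses to 100 uM, 48 h, qRT-PCR normalized to ACTB/GAPDH/POLR2A, bidirectional fitting with 0.5% DMSO as baseline.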

Read-out in assay [15]: Apoptosis regulator Bcl-2 (Homo sapiens) (UniProt P10415)
As to the kind of experiment: LTEA_HepaRG_BCL2: Life Technologies and Expression Analysis (LTEA) Assay for Bcl-2 gene using HepaRG (AID 2283475). The method, boiled down: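 Differentiated HepaRG cells in serum-free induction medium were exposed for 48 h to eight half-log concentrations up to 100 uM in 0.5% DMSO, in duplicate. BCL2 mRNA was quantified by TaqMan qRT-PCR normalised to ACTB, GAPDH and POLR2A, with bidirectional fitting versus DMSO.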

Read-out in assay [16]: Bcl-2 (BID) gene, BID (gene 637)
Briefly: LTEA_HepaRG_BID: Life Technologies and Expression Analysis (LTEA) Assay for Bcl-2 (BID) gene using HepaRG (AID 2283476). The method, boiled down: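 Differentiated HepaRG cells in serum-free induction medium were exposed in duplicate for 48 h to eight half-log concentrations up to 100 uM in 0.5% DMSO. BID mRNA was quantified by qRT-PCR, normalized to ACTB, GAPDH and POLR2A.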

Read-out in assay [17]: Caspase-3 (Homo sapiens) (UniProt P42574)
Briefly: LTEA_HepaRG_CASP3: Life Technologies and Expression Analysis (LTEA) Assay for cysteine-aspartic acid protease (CASP3) using HepaRG (AID 2283477). An outline of the steps: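 Transcript-level assay: CASP3 mRNA in human HepaRG after 48 h treatment, eight half-log concentrations from 100 uM in 0.5% DMSO, quantified by qRT-PCR.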

Read-out in assay [18]: Cytochrome P450 (CYP24A1), CYP24A1 (gene 1591)
As to the kind of experiment: LTEA_HepaRG_CYP24A1: Life Technologies and Expression Analysis (LTEA) Assay for Cytochrome P450 (CYP24A1) using HepaRG (AID 2283478). An outline of the steps: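 Gene expression of CYP24A1 by TaqMan qRT-PCR in HepaRG after 48 h treatment, highest concentration 100 uM; activity fitted in both directions relative to DMSO vehicle.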

Activity calls are given as the source filed them. How the source made its calls: active means hit-call score of the fitted dose curve at least 0.9, where 1 is the maximum; inactive means score below 0.9.

Broad substrate specificity ATP-binding cassette transporter ABCG2 (Homo sapiens), sequence (Q9UNQ0 whole entry, looked up): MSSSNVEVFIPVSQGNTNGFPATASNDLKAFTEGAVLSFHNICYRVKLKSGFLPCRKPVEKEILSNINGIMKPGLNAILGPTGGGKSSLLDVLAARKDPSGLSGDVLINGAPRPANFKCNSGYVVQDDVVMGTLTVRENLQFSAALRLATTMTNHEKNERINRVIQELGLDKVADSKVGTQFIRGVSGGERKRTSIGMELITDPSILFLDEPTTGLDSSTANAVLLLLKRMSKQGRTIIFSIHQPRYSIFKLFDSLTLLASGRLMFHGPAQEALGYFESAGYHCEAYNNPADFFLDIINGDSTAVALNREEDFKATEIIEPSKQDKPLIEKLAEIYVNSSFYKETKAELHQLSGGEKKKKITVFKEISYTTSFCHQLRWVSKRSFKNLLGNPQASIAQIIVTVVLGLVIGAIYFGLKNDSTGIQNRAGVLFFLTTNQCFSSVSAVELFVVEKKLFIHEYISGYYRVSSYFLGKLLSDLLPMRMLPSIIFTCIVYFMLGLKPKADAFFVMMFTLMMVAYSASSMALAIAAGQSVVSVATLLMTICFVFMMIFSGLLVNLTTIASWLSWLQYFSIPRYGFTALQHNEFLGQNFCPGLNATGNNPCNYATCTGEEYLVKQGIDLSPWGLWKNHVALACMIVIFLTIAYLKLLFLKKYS
Apoptosis regulator Bcl-2 (Homo sapiens), sequence (P10415 whole entry, looked up): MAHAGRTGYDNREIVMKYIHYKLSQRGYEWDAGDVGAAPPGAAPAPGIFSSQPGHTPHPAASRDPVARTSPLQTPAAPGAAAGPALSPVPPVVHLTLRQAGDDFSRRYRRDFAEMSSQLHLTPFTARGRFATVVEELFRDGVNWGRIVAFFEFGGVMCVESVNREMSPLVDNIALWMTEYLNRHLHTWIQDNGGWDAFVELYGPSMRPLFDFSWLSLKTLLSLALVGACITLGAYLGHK
Caspase-3 (Homo sapiens), sequence (P42574 whole entry, looked up): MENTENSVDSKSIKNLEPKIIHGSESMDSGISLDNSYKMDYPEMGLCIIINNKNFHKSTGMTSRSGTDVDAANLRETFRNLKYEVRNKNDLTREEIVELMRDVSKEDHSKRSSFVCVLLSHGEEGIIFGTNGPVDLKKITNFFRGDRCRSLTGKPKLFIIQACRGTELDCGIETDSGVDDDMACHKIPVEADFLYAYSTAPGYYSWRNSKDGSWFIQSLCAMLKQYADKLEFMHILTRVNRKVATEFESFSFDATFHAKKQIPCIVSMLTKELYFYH

`CCOc1ccc(C(C)(C)COCc2cccc(Oc3ccccc3)c2)cc1`: the molecule was classed as inactive in assay [1], in [3], in [4], in [7], in assay [8] and in [9]. Moreover, the molecule was classed as inactive in assay [10], in assay [11], in [12], in assay [13], in [14] and in [15]. Further, the outcome in assay [16], in assay [17] and in assay [18] was inactive. The AC50 in assay [2] is 8.69 µM (active); in [5], 24.6 µM (active); in assay [6], 2.64 µM (active).

On to `O=C(O)C1C(C(=O)O)C2(Cl)C(Cl)=C(Cl)C1(Cl)C2(Cl)Cl` (stereo not drawn), for which the outcome in [1], in assay [2], in [3], in [4], in [5] and in assay [6] was inactive. For the same molecule, the molecule was classed as inactive in [7], in [8], in assay [9], in [10], in [11] and in [12]. Further, the outcome in [13], in [14], in assay [15], in assay [16], in [17] and in assay [18] was inactive.

Take `CSC(C)(C)C=NO`: the outcome in assay [1], in assay [2], in assay [3], in [4], in assay [5] and in assay [6] was inactive. The molecule was called inactive in assay [7], in [8], in assay [9], in assay [10], in assay [11] and in [12]. In addition, the molecule was classed as inactive in assay [13], in [14], in assay [15], in assay [16], in assay [17] and in [18].

As to `COCCOCCO`, the call in assay [1], in [2], in assay [3], in [4], in [5] and in [6] was inactive. The result in [7], in assay [8], in assay [9], in [10], in assay [11] and in [12] was inactive. Further, the result in assay [13], in assay [14], in assay [15], in assay [16], in assay [17] and in assay [18] was inactive.

In the case of `CCN(CC)c1ccccc1`, the outcome in [1], in [2], in assay [3], in [4], in assay [5] and in [6] was inactive. Moreover, the molecule was classed as inactive in [7], in [8], in [9], in assay [10], in [11] and in [12]. Also, the call in assay [13], in [14], in assay [15], in assay [16], in assay [17] and in [18] was inactive.

As to `O=P1(N(CCCl)CCCl)NCCCO1` (stereo not drawn), the molecule was classed as inactive in assay [1], in assay [2], in assay [3], in assay [4], in [5] and in assay [6]. For the same molecule, the result in [7], in assay [8], in [9], in assay [10], in assay [11] and in assay [12] was inactive. Also, the molecule was classed as inactive in [13], in assay [14], in assay [15], in [16], in [17] and in [18].
